Laboratory results as given in article PMC7862700, “An all-to-all approach to the identification of sequence-specific readers for epigenetic DNA modifications on cytosine”.

Legend:
Assay in all cases: DAPPL (digital affinity profiling via proximity ligation, sequencing); 10 mM Tris-HCl pH 7.5, 50 mM NaCl, 1 mM DTT, 4% glycerol, room temperature, 30 min; GST-TFs on glutathione beads, 16-mer random dsDNA library, 0.1% formaldehyde crosslink after washing; high values mean tight binding
Conditions in all cases: protein: recombinant; tags: N-terminal GST; dsDNA, one strand shown
[1] = molecular target: T1, FEV (Homo sapiens, UniProt Q99581 1-238)
T1 sequence: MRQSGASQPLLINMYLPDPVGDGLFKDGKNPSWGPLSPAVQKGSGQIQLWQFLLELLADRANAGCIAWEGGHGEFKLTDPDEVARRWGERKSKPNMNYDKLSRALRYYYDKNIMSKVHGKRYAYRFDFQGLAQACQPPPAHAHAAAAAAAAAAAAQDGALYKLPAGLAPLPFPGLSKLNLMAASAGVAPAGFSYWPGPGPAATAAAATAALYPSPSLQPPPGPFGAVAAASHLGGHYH
How it was run: (§1)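 After expression in yeast as GST fusions, human transcription factors were bound to glutathione beads, DNA-barcoded and mixed with a tag-only sample. The pools were incubated with 200 nmole of a 16-mer random double-stranded DNA library in Tris/NaCl/DTT/glycerol buffer (30 min, room temperature), washed and crosslinked with 0.1% formaldehyde. Proximity ligation with BsaI/T4 ligase ran for 1 h at 37 °C, before PCR amplification and sequencing on an Illumina NextSeq500. Binding signal is a hexamer's read frequency for a factor divided by its frequency for the tag-only sample.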

[2] = molecular target: ETV5 (Homo sapiens, UniProt P41161 1-510)
Sequence of ETV5 (P41161 whole entry): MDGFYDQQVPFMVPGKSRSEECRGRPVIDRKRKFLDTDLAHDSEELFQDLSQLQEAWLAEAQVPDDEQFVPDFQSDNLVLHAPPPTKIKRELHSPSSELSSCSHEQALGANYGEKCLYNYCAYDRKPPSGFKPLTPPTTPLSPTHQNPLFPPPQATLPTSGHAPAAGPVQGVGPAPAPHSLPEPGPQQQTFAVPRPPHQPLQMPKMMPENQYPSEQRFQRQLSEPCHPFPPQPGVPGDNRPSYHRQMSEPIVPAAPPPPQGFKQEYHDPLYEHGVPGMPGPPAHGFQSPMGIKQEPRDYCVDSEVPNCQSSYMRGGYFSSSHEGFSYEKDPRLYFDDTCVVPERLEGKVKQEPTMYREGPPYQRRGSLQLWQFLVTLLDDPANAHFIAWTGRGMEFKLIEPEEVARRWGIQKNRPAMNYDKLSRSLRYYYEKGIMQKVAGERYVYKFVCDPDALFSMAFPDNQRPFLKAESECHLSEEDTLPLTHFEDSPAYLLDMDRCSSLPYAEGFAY
How it was run: as §1

[3] = molecular target: T2, SPIC (Homo sapiens, UniProt Q8N5J4 1-248)
T2 sequence: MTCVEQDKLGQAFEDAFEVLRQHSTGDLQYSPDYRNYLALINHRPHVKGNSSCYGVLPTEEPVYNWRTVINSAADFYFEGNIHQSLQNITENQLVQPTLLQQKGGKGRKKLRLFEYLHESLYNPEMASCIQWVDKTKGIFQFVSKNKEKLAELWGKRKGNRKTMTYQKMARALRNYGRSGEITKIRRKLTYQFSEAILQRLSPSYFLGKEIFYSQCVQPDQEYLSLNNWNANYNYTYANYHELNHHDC
How it was run: as §1

[4] = molecular target: ELF4 (Homo sapiens, UniProt Q99607 1-663)
Sequence of ELF4 (Q99607 whole entry): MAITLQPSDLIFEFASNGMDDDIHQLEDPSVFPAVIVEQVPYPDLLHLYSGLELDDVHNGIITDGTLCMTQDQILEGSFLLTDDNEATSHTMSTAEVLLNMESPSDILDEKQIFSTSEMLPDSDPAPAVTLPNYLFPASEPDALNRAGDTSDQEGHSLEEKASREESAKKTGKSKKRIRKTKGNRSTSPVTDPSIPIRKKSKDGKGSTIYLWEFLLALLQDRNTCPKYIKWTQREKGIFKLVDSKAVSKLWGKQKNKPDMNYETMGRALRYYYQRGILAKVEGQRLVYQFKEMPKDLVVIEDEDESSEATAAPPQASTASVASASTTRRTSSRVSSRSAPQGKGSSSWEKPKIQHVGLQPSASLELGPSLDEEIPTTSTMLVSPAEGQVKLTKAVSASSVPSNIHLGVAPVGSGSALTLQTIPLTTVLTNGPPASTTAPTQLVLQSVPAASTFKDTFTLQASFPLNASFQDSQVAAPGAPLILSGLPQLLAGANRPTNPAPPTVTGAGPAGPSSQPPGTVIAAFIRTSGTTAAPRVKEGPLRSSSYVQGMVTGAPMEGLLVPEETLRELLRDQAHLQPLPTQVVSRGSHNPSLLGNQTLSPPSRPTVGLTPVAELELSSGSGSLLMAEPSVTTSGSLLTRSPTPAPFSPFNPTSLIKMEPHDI
How it was run: as §1

[5] = molecular target: T3, ELK4 (Homo sapiens, UniProt P28324-2 1-405)
T3 sequence: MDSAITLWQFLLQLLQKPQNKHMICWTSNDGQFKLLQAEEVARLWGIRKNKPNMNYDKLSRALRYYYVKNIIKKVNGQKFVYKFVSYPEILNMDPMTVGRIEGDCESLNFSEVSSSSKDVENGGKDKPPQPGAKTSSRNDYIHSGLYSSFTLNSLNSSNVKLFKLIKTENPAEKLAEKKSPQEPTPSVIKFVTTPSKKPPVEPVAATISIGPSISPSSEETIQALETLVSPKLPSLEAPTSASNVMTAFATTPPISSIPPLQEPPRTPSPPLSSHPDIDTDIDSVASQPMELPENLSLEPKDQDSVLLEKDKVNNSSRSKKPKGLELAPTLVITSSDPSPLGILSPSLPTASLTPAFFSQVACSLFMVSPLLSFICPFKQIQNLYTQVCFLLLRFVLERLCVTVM
How it was run: as §1

[6] = molecular target: T4, ETV2 (Homo sapiens, UniProt O00321 1-342)
T4 sequence: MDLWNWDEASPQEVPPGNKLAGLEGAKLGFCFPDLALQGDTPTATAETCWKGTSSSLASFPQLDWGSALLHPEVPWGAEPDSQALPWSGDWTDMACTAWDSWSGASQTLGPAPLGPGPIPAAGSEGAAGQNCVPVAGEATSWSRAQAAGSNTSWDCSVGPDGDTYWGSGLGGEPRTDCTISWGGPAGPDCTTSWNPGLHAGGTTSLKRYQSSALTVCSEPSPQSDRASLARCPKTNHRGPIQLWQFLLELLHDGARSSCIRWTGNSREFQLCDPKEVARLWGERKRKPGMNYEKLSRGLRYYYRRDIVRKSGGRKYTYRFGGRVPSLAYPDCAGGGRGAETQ
How it was run: as §1

[7] = molecular target: ETV1 (Homo sapiens, UniProt P50549 1-477)
Sequence of ETV1 (P50549 whole entry): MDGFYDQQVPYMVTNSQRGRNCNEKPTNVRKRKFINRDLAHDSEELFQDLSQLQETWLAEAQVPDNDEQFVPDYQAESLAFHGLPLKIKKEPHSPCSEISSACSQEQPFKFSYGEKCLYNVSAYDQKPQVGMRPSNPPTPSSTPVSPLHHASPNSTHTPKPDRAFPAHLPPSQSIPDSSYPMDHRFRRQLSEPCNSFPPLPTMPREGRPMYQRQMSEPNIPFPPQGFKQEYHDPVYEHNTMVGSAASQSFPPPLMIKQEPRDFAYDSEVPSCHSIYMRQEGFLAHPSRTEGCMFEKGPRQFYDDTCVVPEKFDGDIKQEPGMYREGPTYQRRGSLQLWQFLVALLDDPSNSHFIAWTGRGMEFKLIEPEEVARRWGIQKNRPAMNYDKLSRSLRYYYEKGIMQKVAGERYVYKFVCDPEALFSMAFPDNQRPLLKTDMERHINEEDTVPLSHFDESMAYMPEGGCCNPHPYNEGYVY
How it was run: as §1

[8] = molecular target: T5, ERF (Homo sapiens, UniProt P50548 1-548)
T5 sequence: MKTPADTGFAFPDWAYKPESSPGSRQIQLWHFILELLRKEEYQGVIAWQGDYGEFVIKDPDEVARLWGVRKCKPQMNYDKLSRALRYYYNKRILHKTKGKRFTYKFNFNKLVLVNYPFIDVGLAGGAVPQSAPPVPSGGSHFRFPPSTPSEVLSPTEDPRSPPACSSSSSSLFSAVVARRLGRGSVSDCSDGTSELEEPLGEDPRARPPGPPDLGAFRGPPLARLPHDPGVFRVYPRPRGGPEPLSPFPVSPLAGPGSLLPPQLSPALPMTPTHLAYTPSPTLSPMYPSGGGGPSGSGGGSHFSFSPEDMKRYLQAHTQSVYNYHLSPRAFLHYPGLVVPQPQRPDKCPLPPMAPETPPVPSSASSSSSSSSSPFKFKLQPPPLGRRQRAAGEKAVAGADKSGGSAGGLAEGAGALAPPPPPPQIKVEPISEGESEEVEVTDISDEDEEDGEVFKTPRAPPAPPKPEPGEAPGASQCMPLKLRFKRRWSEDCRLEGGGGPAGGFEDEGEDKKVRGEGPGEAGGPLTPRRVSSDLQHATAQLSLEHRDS
How it was run: as §1

[9] = molecular target: T6, ETV3L (Homo sapiens, UniProt Q6ZN32 1-361)
T6 sequence: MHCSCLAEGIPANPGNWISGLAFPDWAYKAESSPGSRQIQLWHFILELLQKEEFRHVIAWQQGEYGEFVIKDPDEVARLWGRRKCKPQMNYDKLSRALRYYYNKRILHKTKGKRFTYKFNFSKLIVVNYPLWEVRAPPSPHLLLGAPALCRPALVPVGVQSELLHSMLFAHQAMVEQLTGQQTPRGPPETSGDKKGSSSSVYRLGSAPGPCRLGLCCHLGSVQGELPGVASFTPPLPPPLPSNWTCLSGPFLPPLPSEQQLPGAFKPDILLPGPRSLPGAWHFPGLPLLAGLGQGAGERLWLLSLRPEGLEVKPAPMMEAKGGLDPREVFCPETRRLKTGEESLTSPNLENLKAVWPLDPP
How it was run: as §1

[10] = molecular target: T7, ETS2 (Homo sapiens, UniProt P15036 1-469)
T7 sequence: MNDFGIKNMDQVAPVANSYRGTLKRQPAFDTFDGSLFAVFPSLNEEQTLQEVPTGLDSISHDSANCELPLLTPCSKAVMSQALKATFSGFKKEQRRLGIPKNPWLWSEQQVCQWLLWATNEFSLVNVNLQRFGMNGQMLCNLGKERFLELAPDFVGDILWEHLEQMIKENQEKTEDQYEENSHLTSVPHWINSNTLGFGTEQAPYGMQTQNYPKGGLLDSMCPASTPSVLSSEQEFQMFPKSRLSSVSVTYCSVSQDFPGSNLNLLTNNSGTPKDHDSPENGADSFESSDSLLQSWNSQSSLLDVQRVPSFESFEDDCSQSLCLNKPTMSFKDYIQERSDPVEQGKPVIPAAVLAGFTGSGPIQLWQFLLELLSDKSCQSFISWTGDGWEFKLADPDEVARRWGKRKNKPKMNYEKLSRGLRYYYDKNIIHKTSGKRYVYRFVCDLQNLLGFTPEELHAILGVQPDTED
How it was run: as §1

[11] = molecular target: T8, SPDEF (Homo sapiens, UniProt O95238 1-335)
T8 sequence: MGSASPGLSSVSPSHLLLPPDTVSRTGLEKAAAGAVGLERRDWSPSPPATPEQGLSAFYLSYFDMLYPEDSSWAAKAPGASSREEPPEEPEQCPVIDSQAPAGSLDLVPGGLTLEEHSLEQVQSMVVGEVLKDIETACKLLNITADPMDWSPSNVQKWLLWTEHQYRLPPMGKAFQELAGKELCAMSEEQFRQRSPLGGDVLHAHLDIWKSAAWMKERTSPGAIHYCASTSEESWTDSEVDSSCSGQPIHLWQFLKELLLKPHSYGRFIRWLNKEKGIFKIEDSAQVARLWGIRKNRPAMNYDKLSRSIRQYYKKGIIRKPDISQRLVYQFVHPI
How it was run: as §1

[12] = molecular target: T9, ETV3 (Homo sapiens, UniProt P41162-2 1-143)
T9 sequence: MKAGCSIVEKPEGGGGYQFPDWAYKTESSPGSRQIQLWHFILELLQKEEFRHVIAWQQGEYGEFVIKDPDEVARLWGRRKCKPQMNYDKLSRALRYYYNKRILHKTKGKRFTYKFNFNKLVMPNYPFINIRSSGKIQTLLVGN
How it was run: as §1

[13] = molecular target: ETV6 (Homo sapiens, UniProt P41212 1-452)
Sequence of ETV6 (P41212 whole entry): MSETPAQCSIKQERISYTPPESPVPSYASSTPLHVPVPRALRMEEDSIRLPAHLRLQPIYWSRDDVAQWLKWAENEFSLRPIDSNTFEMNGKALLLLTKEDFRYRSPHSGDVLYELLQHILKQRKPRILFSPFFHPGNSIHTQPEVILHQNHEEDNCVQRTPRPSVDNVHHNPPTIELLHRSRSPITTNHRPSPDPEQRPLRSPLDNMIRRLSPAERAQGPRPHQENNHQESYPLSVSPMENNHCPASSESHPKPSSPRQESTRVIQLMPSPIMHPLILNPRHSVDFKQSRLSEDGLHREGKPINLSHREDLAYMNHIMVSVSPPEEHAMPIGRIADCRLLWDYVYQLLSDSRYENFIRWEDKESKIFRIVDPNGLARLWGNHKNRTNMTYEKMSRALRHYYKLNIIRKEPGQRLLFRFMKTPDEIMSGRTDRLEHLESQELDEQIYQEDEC
How it was run: as §1

[14] = molecular target: T10, ELF3 (Homo sapiens, UniProt P78545 1-371)
T10 sequence: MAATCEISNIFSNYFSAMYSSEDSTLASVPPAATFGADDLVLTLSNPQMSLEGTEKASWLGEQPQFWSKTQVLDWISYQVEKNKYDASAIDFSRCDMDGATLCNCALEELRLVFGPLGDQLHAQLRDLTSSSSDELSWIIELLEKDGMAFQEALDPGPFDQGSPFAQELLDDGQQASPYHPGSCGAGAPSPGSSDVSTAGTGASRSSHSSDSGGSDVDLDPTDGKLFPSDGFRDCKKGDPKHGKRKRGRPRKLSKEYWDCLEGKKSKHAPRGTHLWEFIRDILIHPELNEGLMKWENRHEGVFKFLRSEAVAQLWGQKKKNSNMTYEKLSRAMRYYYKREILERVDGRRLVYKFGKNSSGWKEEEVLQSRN
How it was run: as §1

[15] = molecular target: T11, ETV7 (Homo sapiens, UniProt Q9Y603 1-341)
T11 sequence: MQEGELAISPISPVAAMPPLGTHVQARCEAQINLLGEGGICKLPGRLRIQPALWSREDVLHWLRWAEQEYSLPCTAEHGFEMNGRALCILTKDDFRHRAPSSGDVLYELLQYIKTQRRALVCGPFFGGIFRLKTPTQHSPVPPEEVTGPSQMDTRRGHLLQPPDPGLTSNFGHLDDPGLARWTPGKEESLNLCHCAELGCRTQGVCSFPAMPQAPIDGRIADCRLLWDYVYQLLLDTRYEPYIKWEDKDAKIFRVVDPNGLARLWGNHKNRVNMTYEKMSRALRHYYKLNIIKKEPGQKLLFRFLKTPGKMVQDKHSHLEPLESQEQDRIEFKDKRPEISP
How it was run: as §1

[16] = molecular target: T12, ELF5 (Homo sapiens, UniProt Q9UKW6-2 1-255)
T12 sequence: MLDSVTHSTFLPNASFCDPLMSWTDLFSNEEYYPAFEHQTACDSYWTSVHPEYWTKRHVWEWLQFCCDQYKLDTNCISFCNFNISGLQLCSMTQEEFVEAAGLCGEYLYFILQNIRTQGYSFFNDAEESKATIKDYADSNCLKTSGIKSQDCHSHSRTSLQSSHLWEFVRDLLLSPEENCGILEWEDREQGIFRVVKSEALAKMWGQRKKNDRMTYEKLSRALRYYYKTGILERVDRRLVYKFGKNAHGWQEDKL
How it was run: as §1

Sequence | binding signal [1] | binding signal [2] | binding signal [3] | binding signal [4] | binding signal [5] | binding signal [6] | binding signal [7] | binding signal [8] | binding signal [9] | binding signal [10] | binding signal [11] | binding signal [12] | binding signal [13] | binding signal [14] | binding signal [15] | binding signal [16]
GCGCCC | 1.08 fold enrichment (6-mer frequency, TF over GST control) | 1.04 fold enrichment (6-mer frequency, TF over GST control) | 1.01 fold enrichment (6-mer frequency, TF over GST control) | 1.19 fold enrichment (6-mer frequency, TF over GST control) | 1.02 fold enrichment (6-mer frequency, TF over GST control) | 1.02 fold enrichment (6-mer frequency, TF over GST control) | 1.05 fold enrichment (6-mer frequency, TF over GST control) | 1.18 fold enrichment (6-mer frequency, TF over GST control) | 1.2 fold enrichment (6-mer frequency, TF over GST control) | 1.05 fold enrichment (6-mer frequency, TF over GST control) | 1.13 fold enrichment (6-mer frequency, TF over GST control) | 1.2 fold enrichment (6-mer frequency, TF over GST control) | 1.03 fold enrichment (6-mer frequency, TF over GST control) |  |  | 
GGGCTC | 1.15 fold enrichment (6-mer frequency, TF over GST control) | 1.18 fold enrichment (6-mer frequency, TF over GST control) | 1.19 fold enrichment (6-mer frequency, TF over GST control) | 1.26 fold enrichment (6-mer frequency, TF over GST control) | 1.09 fold enrichment (6-mer frequency, TF over GST control) |  | 1.29 fold enrichment (6-mer frequency, TF over GST control) | 1.28 fold enrichment (6-mer frequency, TF over GST control) | 1.32 fold enrichment (6-mer frequency, TF over GST control) | 1.14 fold enrichment (6-mer frequency, TF over GST control) | 1.09 fold enrichment (6-mer frequency, TF over GST control) | 1.22 fold enrichment (6-mer frequency, TF over GST control) | 1.19 fold enrichment (6-mer frequency, TF over GST control) | 1.19 fold enrichment (6-mer frequency, TF over GST control) | 1.18 fold enrichment (6-mer frequency, TF over GST control) | 1.12 fold enrichment (6-mer frequency, TF over GST control)
GCCCGC | 1.11 fold enrichment (6-mer frequency, TF over GST control) | 1.02 fold enrichment (6-mer frequency, TF over GST control) | 1.34 fold enrichment (6-mer frequency, TF over GST control) | 1.19 fold enrichment (6-mer frequency, TF over GST control) | 1.15 fold enrichment (6-mer frequency, TF over GST control) | 1.16 fold enrichment (6-mer frequency, TF over GST control) | 1.06 fold enrichment (6-mer frequency, TF over GST control) | 1.11 fold enrichment (6-mer frequency, TF over GST control) | 1.09 fold enrichment (6-mer frequency, TF over GST control) | 1.02 fold enrichment (6-mer frequency, TF over GST control) | 1.04 fold enrichment (6-mer frequency, TF over GST control) | 1.16 fold enrichment (6-mer frequency, TF over GST control) | 1.07 fold enrichment (6-mer frequency, TF over GST control) |  | 1.13 fold enrichment (6-mer frequency, TF over GST control) | 1.1 fold enrichment (6-mer frequency, TF over GST control)
